The values that follow come from PubChem BioAssay (Tox21).

Values joined by “and” are separate entries in the source; they are usually repeats but may differ in a detail not shown here. Identical values can stand only once. Results filed as inconclusive are left out. Some compounds were tested as several samples or in several runs, with calls that do not always agree. Active and inactive are the calls of the source. Unless noted, calls come from the whole dose curve.

In test [1] the target is Gonadotropin-releasing hormone receptor (Homo sapiens) (UniProt P30968). In words: Human gonadotropin-releasing hormone receptor (GnRHR) small molecule agonists, calcium flux assay in GnRHR-HEK293 cells (AID 1920063). Note: nearly all actives have a fitted effect of over 35% in size. Note: potency is the fitted concentration of half-maximal effect. The procedure, abridged: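 Compounds dissolved in DMSO are pin-transferred onto dye-loaded GnRHR-HEK293 cells, which were seeded 18 h before at 37 C/5% CO2. Calcium signal is read as fluorescence intensity at 1 s intervals for 3 min.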
Gonadotropin-releasing hormone receptor (Homo sapiens), sequence (P30968 whole entry, looked up): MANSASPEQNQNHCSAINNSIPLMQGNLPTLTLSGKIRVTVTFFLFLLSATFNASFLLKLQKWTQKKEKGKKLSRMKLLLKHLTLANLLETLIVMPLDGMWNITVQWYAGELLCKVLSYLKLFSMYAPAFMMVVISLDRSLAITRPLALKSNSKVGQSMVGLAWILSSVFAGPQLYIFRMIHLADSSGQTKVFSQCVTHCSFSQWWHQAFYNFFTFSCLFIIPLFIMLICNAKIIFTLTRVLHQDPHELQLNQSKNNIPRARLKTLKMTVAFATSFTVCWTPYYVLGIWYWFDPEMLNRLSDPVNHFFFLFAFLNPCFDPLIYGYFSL
Background: Calcium assays in cells follow changes in intracellular calcium, usually with a dye or a luminescent sensor.

Test [2] concerns the target KiSS-1 receptor (Homo sapiens) (UniProt Q969F8). In words: Human kisspeptin (KISS1R) small molecule agonists, calcium flux assay in KISS1R-HEK293 cells (AID 1920064; active = well fitted activation curve with a large enough effect in the repeat runs). The procedure, abridged:
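Cell line: HEK293, stable human KISS1R. Dye loading 1 h at 37 C after 18 h culture. Read: kinetic fluorescence, 480/540 nm, 3 min at 1 s intervals.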

Test [3] is described as follows: G protein-coupled receptor (GPCR) small molecule agonists, calcium flux assay: HEK293 wild type cell line counter screen (AID 1920065). Put shortly:
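Tox21 10K compounds, 15 concentrations each in triplicate, pin-transferred in DMSO onto dye-loaded cells; kinetic read at 480/540 nm for 3 min, 1 s intervals.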

Test [4] can be described thus: p53 small molecule agonists, cell-based qHTS assay with human liver microsomes (AID 1963577).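 Note: p53 response element beta-lactamase reporter cells with liver microsomes plus NADPH.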 Put shortly:
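In this qHTS, p53 response-element beta-lactamase cells receive test compound together with a microsome/NADPH activating system (0.5 mg/mL final each) and are incubated 16 h at 37 C before LiveBLAzer fluorescence detection.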
(In qHTS, concentration-response curves come from the screen itself.)

The nature of test [5]: p53 small molecule agonists, cell-based qHTS assay with rat liver microsomes (AID 1963578). Put shortly:
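Agonist mode in p53RE-bla reporter cells, with compounds co-incubated 16 h at 37 C alongside 0.5 mg/mL rat liver microsomes and 0.5 mg/mL NADPH (final), followed by a 2 h LiveBLAzer detection step.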

Test [6] in a line: p53 small molecule agonists, cell-based qHTS assay with rat liver microsomes: qHTS cell viability counter screen (AID 1963580). Note: nearly all actives have a fitted effect of over 45% in size. Note: potency is the fitted concentration of half-maximal effect. Put shortly:
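Cytotoxicity counter screen: intracellular ATP measured by CellTiter-Glo luminescence in the same wells as the beta-lactamase reporter read, on HCT-116 p53RE-bla cells exposed 16 h at 37 C to compounds with rat liver microsomes and NADPH, each 0.5 mg/mL final.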

Test [7] in a line: p53 small molecule agonists, cell-based qHTS assay: qHTS cell viability counter screen (AID 1963581). Note: nearly all actives have a fitted effect of over 45% in size. Note: potency is the fitted concentration of half-maximal effect. The procedure, abridged: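 ATP content measured by luminescence in HCT-116 p53RE-bla cells treated 16 h at 37 C, same wells as the reporter screen.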
The target in test [8] is 5-hydroxytryptamine receptor 2A (Homo sapiens) (UniProt P28223). In words: 5-hydroxytryptamine receptor 2A (HTR2A) small molecule antagonists, cell-based qHTS assay (AID 1963586). Note: nearly all actives have a fitted effect of over 45% in size. Note: potency is the fitted concentration of half-maximal effect. Put shortly: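 CHO cells stably expressing human HTR2A were plated for 18 h at 37 C, then loaded with calcium dye for 1 h. Compounds were preincubated 5 min at room temperature before DOI (4 nM solution) was added. Kinetic fluorescence was read for 3 min.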
5-hydroxytryptamine receptor 2A (Homo sapiens), sequence (P28223 whole entry, looked up): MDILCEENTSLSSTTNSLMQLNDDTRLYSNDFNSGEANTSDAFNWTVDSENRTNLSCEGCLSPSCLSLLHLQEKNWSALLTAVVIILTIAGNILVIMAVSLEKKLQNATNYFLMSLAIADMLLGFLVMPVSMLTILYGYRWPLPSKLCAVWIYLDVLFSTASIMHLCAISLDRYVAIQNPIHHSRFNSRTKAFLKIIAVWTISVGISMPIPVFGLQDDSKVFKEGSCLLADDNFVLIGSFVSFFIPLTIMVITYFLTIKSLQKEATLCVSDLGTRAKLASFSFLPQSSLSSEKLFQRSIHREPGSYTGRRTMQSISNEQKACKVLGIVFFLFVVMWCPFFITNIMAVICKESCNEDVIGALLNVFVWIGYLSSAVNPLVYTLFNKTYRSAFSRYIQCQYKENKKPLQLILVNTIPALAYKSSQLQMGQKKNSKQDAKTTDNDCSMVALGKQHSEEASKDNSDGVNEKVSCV

The target is the same in test [9]. The test can be described thus: 5-hydroxytryptamine receptor 2A (HTR2A) small molecule agonists, cell-based qHTS assay (AID 1963587). Note: nearly all actives have a fitted effect of over 30% in size. Note: potency is the fitted concentration of half-maximal effect. The procedure, abridged:
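CHO cells stably expressing human HTR2A, plated 18 h, loaded with calcium dye 1 h at 37 C. Agonist mode: compounds added and intracellular calcium fluorescence recorded kinetically for 2 min at 1 sec intervals.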

Test [10] deals with Muscarinic acetylcholine receptor M1 (Homo sapiens) (UniProt P11229). The test can be described thus: Cholinergic receptor muscarinic 1 (CHRM1) small molecule antagonists, cell-based qHTS assay (AID 1963588). Note: nearly all actives have a fitted effect of over 40% in size. The procedure, abridged:
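Compounds were tested at 15 concentrations in three independent runs. Dye-loaded CHRM1-CHO cells were exposed 5 min at room temperature before stimulation by acetylcholine added at 50nM. Intracellular calcium was read kinetically on FDSS for 3 min.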

The target is the same in test [11]. The test can be described thus: Cholinergic receptor muscarinic 1 (CHRM1) small molecule agonists, cell-based qHTS assay (AID 1963589). Note: nearly all actives have a fitted effect of over 35% in size. Note: potency is the fitted concentration of half-maximal effect. Put shortly: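 Homogeneous fluorescence calcium flux, agonist mode. Human M1-expressing CHO cells; compound dosed at 15 concentrations, three independent runs; signal sampled every 1 sec.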
In test [12] the target is Beta-2 adrenergic receptor (Homo sapiens) (UniProt P07550). The test can be described thus: Adrenergic beta2 receptor (ADRB2) small molecule antagonists, cell-based qHTS assay (AID 1963592). Note: nearly all actives have a fitted effect of over 50% in size. Note: potency is the fitted concentration of half-maximal effect. The procedure, abridged: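 Assay format: CHO-ADRB2 cells, 18-20hr seeding at 37C/5% CO2, then compound plus 1nM isoproterenol agonist mix for 0.5hr RT. Homogeneous time-resolved fluorescence cAMP detection after 1hr, expressed as 665/615 nm ratio.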
Beta-2 adrenergic receptor (Homo sapiens), sequence (P07550 whole entry, looked up): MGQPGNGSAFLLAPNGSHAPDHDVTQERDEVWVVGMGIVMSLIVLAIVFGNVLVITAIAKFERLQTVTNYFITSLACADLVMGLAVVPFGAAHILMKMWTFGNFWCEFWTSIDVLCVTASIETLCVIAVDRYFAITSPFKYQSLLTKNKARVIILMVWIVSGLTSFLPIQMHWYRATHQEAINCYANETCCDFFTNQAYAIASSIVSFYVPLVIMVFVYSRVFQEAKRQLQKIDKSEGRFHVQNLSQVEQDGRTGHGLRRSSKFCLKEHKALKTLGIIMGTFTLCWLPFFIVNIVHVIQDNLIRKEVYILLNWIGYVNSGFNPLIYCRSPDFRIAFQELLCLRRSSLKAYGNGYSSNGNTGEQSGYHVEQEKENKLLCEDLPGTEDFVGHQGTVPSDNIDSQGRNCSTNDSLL

Test [13] has as its target D(2) dopamine receptor (Homo sapiens) (UniProt P14416). In words: Dopamine D2 receptor (DRD2) small molecule agonists, cell-based qHTS assay (AID 1963594). Note: nearly all actives have a fitted effect of over 35% in size. Note: potency is the fitted concentration of half-maximal effect. The procedure, abridged:
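HEK293 cells stably expressing human DRD2, pre-treated with PDE inhibitor Ro20-1724 (0.1 mM final) and compound 10 min at room temperature, then stimulated with NKH477 (200nM […]) for 30 min. cAMP read by HTRF (665/620 nm).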

The nature of test [14]: p53 small molecule agonists, cell-based qHTS assay with human liver microsomes: qHTS cell viability counter screen (AID 1963579). Note: nearly all actives have a fitted effect of over 45% in size. Note: potency is the fitted concentration of half-maximal effect. Put shortly: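 Metabolically activated exposure: compounds, human liver microsomes and NADPH (0.5 mg/mL final apiece) were added to p53RE-bla cells seeded 5 h earlier, left 16 h at 37 C, and then assessed for viability by CellTiter-Glo luminescence.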

Test [15] is described as follows: cAMP Responsive Elements (CRE) small molecule agonists, cell-based qHTS assay (AID 1963590). The procedure, abridged: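 HEK 293T cells stably bearing CRE-bla were plated at 2,000 cells per well and rested 18 h. Compounds, positive controls or DMSO were added for 3 h at 37 C. LiveBLAzer B/G substrate was then loaded for 2 h at room temperature.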
Test [16] is described as follows: cAMP Responsive Elements (CRE) small molecule antagonists, cell-based qHTS assay (AID 1963591; active = well fitted inhibition curve with a large enough effect in the signal ratio in the repeat runs, not every such curve was filed as active; the % refers to the signal ratio). Put shortly: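 First, CRE-bla HEK293T cells settled 18 h at 37 C. Next, compound and 0.25 uM final NKH477 were applied for 3 h. Last, LiveBLAzer B/G substrate was loaded for 2 h at room temperature.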
The target in test [17] is Beta-2 adrenergic receptor (Homo sapiens) (UniProt P07550). In words: Adrenergic beta2 receptor (ADRB2) small molecule agonists, cell-based qHTS assay (AID 1963593).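 Note: CHO cells stably overexpressing human ADRB2.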 Put shortly:
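CHO cells stably over-expressing ADRB2 were plated overnight at 37C, then dosed with compounds plus a stimulation mix containing 100uM IBMX and 25uM Ro-20-1724 for 0.5hr at room temperature. cAMP was measured by HTRF competition, 1hr.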

The target of test [18] is D(2) dopamine receptor (Homo sapiens) (UniProt P14416). The test can be described thus: Dopamine D2 receptor (DRD2) small molecule antagonists, cell-based qHTS assay (AID 1963595; active = well fitted inhibition curve with a large enough effect in the signal ratio in the repeat runs, with a control signal flat; the % refers to the signal ratio). Put shortly: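 HEK293 cells stably expressing DRD2, preincubated with 0.1 mM Ro20-1724 and compounds 10 min, were stimulated with 200 nM NKH477 plus 12 nM quinpirole for 30 min at room temperature; cAMP measured by HTRF (665/620 nm).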
D(2) dopamine receptor (Homo sapiens), sequence (P14416 whole entry, looked up): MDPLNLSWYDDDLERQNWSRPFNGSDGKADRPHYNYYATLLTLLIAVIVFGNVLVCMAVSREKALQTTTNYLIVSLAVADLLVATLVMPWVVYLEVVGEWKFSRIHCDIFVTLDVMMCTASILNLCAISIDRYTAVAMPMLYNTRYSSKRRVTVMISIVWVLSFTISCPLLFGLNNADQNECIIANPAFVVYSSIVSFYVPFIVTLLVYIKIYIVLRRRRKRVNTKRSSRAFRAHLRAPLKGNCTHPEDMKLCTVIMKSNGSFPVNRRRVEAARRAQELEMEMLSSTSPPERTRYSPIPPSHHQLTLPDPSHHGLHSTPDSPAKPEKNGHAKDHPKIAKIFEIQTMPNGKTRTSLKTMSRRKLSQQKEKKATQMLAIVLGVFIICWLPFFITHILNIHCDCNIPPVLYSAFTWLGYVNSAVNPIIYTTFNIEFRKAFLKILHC

Test [19] can be described thus: Nuclear factor erythroid 2-related factor 2/antioxidant responsive element (Nrf2/ARE) small molecule agonists: luciferase reporter gene qHTS assay in human keratinocytes (AID 1919969). Note: nearly all actives have a fitted effect of over 35% in size. Note: potency is the fitted concentration of half-maximal effect. For orientation: In a reporter assay the amount or activity of a reporter protein is the signal.
Test [20] is described as follows: p53 small molecule agonists, cell-based qHTS assay (AID 1963582; active = well fitted activation curve with a large enough effect in the signal ratio in the repeat runs, not every such curve was filed as active; the % refers to the signal ratio). Put shortly:
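16 h compound exposure (37 C) of p53 response element–bla cells, preceded by 5 h recovery at 37 C/5% CO2; read-out via LiveBLAzer B/G FRET substrate, 2 h RT, fluorescence intensity.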

KiSS-1 receptor (Homo sapiens), sequence (Q969F8 whole entry, looked up): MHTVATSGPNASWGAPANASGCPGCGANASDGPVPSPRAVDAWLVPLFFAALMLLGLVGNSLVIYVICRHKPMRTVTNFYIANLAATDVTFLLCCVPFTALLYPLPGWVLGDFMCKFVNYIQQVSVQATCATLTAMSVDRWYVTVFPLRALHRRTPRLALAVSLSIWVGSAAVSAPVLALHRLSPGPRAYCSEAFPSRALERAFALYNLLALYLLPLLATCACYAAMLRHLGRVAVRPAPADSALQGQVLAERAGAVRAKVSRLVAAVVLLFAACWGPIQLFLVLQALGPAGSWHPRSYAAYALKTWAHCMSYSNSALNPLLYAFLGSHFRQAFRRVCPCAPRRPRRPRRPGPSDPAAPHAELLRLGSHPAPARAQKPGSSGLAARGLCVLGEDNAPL
Muscarinic acetylcholine receptor M1 (Homo sapiens), sequence (P11229 whole entry, looked up): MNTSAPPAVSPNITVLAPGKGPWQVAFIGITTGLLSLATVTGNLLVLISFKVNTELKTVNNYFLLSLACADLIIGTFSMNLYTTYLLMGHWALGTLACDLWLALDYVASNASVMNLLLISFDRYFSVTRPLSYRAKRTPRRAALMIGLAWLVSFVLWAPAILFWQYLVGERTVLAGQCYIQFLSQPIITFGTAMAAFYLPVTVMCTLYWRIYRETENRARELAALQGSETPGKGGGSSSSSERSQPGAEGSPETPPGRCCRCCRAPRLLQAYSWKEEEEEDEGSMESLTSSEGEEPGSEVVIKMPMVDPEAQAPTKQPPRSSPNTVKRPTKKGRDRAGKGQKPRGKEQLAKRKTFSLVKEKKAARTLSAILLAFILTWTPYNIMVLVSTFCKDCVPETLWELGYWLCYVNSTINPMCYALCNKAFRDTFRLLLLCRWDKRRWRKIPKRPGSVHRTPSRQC

Take `C[CH2][Hg][S]c1ccccc1C(=O)O`: the Potency was 38.9 µM (active) in test [1]; 18.2 µM (active) and 9.98 µM (active) in test [6]; 10.2 µM (active) and 11.2 µM (active) in test [7]; 18.8 µM (active) in [8]; 43.6 µM (active) and 21.3 µM (active) in [9]; 54.9 µM (active) and 19 µM (active) in [11]. The Potency in [12] is 27.3 µM (active) and inactive; in [13], 16.6 µM (active). Further, the Potency entry in test [2], in test [3], in test [4], in test [5] and in test [10] was “inactive” each time.

Consider `Oc1cccc2cccnc12`, for which the Potency result in [1], in [2], in test [3], in test [15], in test [16] and in [12] was “inactive” each time. Further, the Potency result in [17], in test [13] and in test [18] was “inactive” in each case. Further, in test [14], the Potency entry is “inactive and 971 nM (active) and 913 nM (active)”.

With `CCC(=O)OC1(c2ccccc2)CCN(C)CC1`, the Potency result in [19], in test [1], in test [3], in [4], in test [5] and in test [14] was “inactive” each time. Besides, the Potency entry in [6], in test [7], in [20], in test [9], in test [10] and in [11] was “inactive” each time. The Potency entry in test [15], in test [16], in test [12], in [17] and in test [13] was “inactive” in each case.

For the compound `O=C(O)COc1ccccc1`, the Potency result in test [19], in test [1], in test [2], in test [4], in test [5] and in [14] was “inactive” throughout. The Potency entry in test [6], in test [7], in test [8], in test [9], in [11] and in test [15] was “inactive” each time. The Potency result in test [16], in [12] and in test [13] was “inactive” in each case.

`CCOS(=O)(=O)OCC`: the Potency in [19] is 68.7 µM (active) and inactive. Moreover, the Potency result in test [1], in test [3], in test [14], in [6], in [7] and in [8] was “inactive” throughout. For the same compound, the Potency entry in test [9], in [10], in [11], in [15], in test [16] and in [12] was “inactive” each time. Also, the Potency result in test [13] and in [18] was “inactive” in each case.

On to `OC[C@@H](O)[C@H]1O[C@@H]2O[C@H](C(Cl)(Cl)Cl)O[C@@H]2[C@H]1O`, for which the Potency entry in test [19], in [1], in test [2], in [3], in test [14] and in test [6] was “inactive” each time. Further, the Potency result in test [7], in [8], in [9], in test [10], in [11] and in [15] was “inactive” each time. Also, the Potency result in test [16], in test [12], in [13] and in test [18] was “inactive” throughout.

Take `BrCC(Br)c1ccccc1` (stereo not drawn): the Potency result in test [19], in [2], in test [3], in [4], in test [5] and in [14] was “inactive” in each case. In addition, the Potency result in test [6], in test [20], in test [8], in test [9], in test [10] and in [11] was “inactive” each time. The Potency result in test [15], in test [16], in test [12], in [13] and in test [18] was “inactive” throughout.
